# Compounds with a hit are over-represented: about 2.8% of the library has one in this group of screens.
# Shn3 3UTR inh: inhibitors of Schnurri-3 3'UTR reporter in osteoblasts; Clone20 osteoblast Shn3 3'UTR firefly luciferase, 24 h; inhibition, % at 12.5 µM; 0.52% of 360,000 active; AID 588674;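 active = mean inhibition of at least 75% with every replicate also reaching 75%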;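 also: 0% = median of neutral control wells and 100% = pilot-screen positive control compound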
# EBV LMP1 NFkB: reduces LMP1-driven NF-kappaB luciferase signal. LMP1-induced NF-kappaB luciferase reporter cells, luminescence. inhibition, % at 12.5 µM. 0.69% of 350,000 active. AID 504558; in the data active = inhibition above about 41%;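 also: 0% = neutral control wells and 100% = reference inhibitor control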
# HIV Env fusion: blocks HIV Env-driven cell-cell fusion; HeLa-JRFL Env/CEM21 cell fusion, luciferase; inhibition, % at 12.3 µM; 1.1% of 360,000 active;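 active = mean replicate inhibition score of at least 50 and every replicate individually at or above 50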;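 also: 0% = plate neutral controls and 100% = maraviroc near 300 nM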
# PAX8 inh HTS: lowers PAX8-driven luciferase in RMG-I cells; RMG-I TPO-luciferase reporter, SteadyGlo, 24 h; inhibition, % at 12.6 µM; 1.2% of 360,000 active;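 active = mean replicate inhibition at least 60% with every replicate also reaching 60%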;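 also: luciferase light reporting Pax8 driven TPO promoter activity; plate controls were median of neutral control wells for no effect and mitoxantrone controls for full effect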
# NSD2 HMT inh: blocks human histone methyltransferase NSD2. O96028. NSD2 peptide methylation, AlphaScreen, 120 min. inhibition, % at 12.5 µM. 0.54% of 310,000 active. AID 743445; in the data active = inhibition above about 50%
# Target sequence (O96028 whole entry, looked up): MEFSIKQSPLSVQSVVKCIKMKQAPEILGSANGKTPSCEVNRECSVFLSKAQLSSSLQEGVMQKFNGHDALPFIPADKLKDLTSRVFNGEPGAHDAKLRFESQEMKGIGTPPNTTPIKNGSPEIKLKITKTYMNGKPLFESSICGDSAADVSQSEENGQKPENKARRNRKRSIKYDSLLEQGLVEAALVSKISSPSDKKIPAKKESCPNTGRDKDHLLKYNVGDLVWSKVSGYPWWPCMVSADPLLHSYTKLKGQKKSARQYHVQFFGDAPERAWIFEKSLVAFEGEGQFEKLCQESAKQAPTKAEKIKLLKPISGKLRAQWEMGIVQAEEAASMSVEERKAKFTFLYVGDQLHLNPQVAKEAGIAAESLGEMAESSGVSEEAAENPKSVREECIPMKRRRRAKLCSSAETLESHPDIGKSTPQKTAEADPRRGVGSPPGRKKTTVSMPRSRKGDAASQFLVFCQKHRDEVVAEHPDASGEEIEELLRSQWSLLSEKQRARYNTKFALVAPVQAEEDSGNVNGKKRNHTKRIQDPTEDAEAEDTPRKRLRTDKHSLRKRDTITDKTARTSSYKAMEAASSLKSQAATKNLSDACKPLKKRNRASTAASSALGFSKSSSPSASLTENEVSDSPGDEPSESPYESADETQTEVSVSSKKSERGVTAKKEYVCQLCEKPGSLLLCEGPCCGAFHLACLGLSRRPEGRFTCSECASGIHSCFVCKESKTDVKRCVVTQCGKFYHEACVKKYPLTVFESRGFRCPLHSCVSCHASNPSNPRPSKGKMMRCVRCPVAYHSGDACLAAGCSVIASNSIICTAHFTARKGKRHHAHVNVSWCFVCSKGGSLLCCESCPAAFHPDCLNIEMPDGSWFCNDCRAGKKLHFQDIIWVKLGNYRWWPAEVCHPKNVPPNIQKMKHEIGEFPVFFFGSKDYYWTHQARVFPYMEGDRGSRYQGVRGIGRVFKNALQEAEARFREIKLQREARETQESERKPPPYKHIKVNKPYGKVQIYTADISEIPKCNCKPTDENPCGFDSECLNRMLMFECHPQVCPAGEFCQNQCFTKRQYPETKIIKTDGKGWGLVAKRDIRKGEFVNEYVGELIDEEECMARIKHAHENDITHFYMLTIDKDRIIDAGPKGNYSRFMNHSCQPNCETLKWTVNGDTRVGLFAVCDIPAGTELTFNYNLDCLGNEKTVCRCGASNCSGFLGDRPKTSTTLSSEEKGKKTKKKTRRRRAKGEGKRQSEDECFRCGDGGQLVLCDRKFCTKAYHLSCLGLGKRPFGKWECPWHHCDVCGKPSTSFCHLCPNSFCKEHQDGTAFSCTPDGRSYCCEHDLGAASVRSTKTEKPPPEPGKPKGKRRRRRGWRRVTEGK
# Glyco luc inh: N-linked glycosylation inhibition; D54 ERlucT glycosylation luciferase reporter, 24 h; percent of 100 nM tunicamycin response; reporter increase, % at 12.5 µM; 0.23% of 360,000 active;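 active = mean luciferase reporter signal, scaled so untreated is 0 and the glycosylation-blocking control 100, at or above a set limit in every replicate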;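 also: luciferase carries N-glycosylation sites so blocking glycosylation raises the light; 0% = median of neutral control wells and 100% = median of 100 nM tunicamycin wells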
# Active calls of the source: *; · = no result given; [ ] = remark or other dose.
SMILES,Shn3 3UTR inh,EBV LMP1 NFkB,HIV Env fusion,PAX8 inh HTS,NSD2 HMT inh,Glyco luc inh
O=C(C=P(c1ccccc1)(c1ccccc1)c1ccccc1)c1ccccc1-c1ccccc1C(=O)C=P(c1ccccc1)(c1ccccc1)c1ccccc1,73,38,6,114*,·,1
C[C@H](CO)N1C[C@H](C)[C@@H](CN(C)Cc2ccncc2)OCCCC[C@H](C)Oc2ccc(NC(=O)C3CCCCC3)cc2C1=O,·,·,2[16.7 µM],13,·,·
CC(NNC(=S)N1CCN(c2ccccn2)CC1)c1nccc2ccccc12 (stereo not given),93*,72*,-20,72*,6,-10
COc1cccc(C(=O)Nc2ccc3c(c2)C(=O)N(C)C[C@@H](OC)[C@H](C)CN(CCc2ccccc2)[C@@H](C)CO3)c1,·,·,21[16.7 µM],25,·,·
Cc1ccc(-n2ccc(=O)c(C(=O)Nc3ccc(S(=O)(=O)N4CCOCC4)cc3)n2)cc1,-9,45*,8,4,3,1
C[C@H](CO)N1C[C@H](C)[C@H](CN(C)C(=O)Cc2ccccc2)OCCCC[C@H](C)Oc2ccc(NC(=O)Cc3ccccc3)cc2C1=O,·,·,-30[16.7 µM],-4,·,·
COCC#Cc1ccc2c(c1)O[C@H](CN(C)C)[C@@H](C)CN([C@H](C)CO)S2(=O)=O,·,·,10[16.7 µM],6,·,·
CCOC(=O)C1=C(C)Nc2nc(SCc3cccnc3)nn2C1c1ccc(OC)cc1 (stereo not given),12,0,62*,12,·,-4
CC(=O)NC(c1cccc([N+](=O)[O-])c1)c1ccc2cccnc2c1O (stereo not given),91*,62*,23,59,0,-6
CN(C)C(=O)[C@@H]1[C@@H](CO)[C@@H]2Cn3c(cccc3=O)[C@@H]2N1CC1CCCCC1,·,·,·,-2,·,·
Cc1ccc(C(=O)Nc2nnc(SCC(=O)N3CCCc4ccccc43)s2)cc1,-11,51*,-71,21,0,-6
Nc1c(N(CCC2=CCCCC2)C(=O)COc2ccc(F)cc2Cl)c(=O)[nH]c(=O)n1Cc1ccccc1,78,6,·,9,3,56*
O=C(OCCOc1cccc(Cl)c1)c1cc(S(=O)(=O)N2CCCCC2)ccc1N1CCOCC1,68,6,75*,55,-3,-4
CO[C@H]1CN(C)C(=O)c2cc(NS(C)(=O)=O)ccc2OC[C@H](C)N(C(=O)C2CCCC2)C[C@@H]1C,·,·,·,-4,·,·
Cc1ccc2nc(/C(C#N)=C\c3ccc([N+](=O)[O-])o3)[nH]c2c1,99*,-14,·,·,·,-11
COc1ccc(-c2cn(CC[C@@H]3CC[C@H](NC(=O)CCN4CCCCC4)[C@H](CO)O3)nn2)cc1,·,·,14[16.7 µM],-14,·,·
C=C1CC2C3CC[C@@]4(OCOC45COCO5)[C@@]3(C)C(O)CC2[C@@]2(C)CCC(=O)C=C12 (stereo not given in full),14,7,-34,64*,7,-10
COc1ccc(CNc2nc3c(c(=O)n(Cc4ccc(F)cc4)c(=O)n3C)n2C)cc1,25,26,35,71*,4,-7
COc1ccc(N(C(=O)CCC(=O)Nc2cc(C)on2)C(C(=O)NC2CCCC2)c2ccco2)cc1 (stereo not given),-14,-9,22,4,4,2
CCCNC(=O)[C@H]1[C@H](CO)[C@H]2Cn3c(ccc(-c4ccccc4F)c3=O)[C@@H]1N2C(=O)CC,·,·,·,-3,·,·
Cc1ccc(S(=O)(=O)N(C)C[C@H]2Oc3cc(-c4cccc(F)c4)ccc3S(=O)(=O)N([C@@H](C)CO)C[C@H]2C)cc1,·,·,69*[16.7 µM],-12,·,·
COCC#Cc1cnc2c(c1)C(=O)N([C@@H](C)CO)C[C@@H](C)[C@@H](CN(C)S(C)(=O)=O)O2,·,·,·,5,·,·
C[C@@H]1CN([C@H](C)CO)C(=O)c2cc(NS(=O)(=O)c3cccs3)ccc2O[C@H]1CN(C)Cc1ccc(C(=O)O)cc1,·,·,-2[16.7 µM],·,·,·
C[C@H]1CN([C@@H](C)CO)C(=O)c2c(c3ccccc3n2C)-c2ccccc2CO[C@@H]1CN(C)Cc1ccc(F)cc1,·,·,·,42,·,·
COc1cccc(C(=O)Nc2ccc3c(c2)C(=O)N(C)[C@H]2CC[C@@H](CC(=O)NCc4ccccc4F)O[C@H]2CO3)c1,·,·,·,0,·,·
SMILES,Shn3 3UTR inh,EBV LMP1 NFkB,HIV Env fusion,PAX8 inh HTS,NSD2 HMT inh,Glyco luc inh
O=C(Nc1nc(-c2cccs2)cs1)c1cccc(S(=O)(=O)N2CCCCC2)c1,·,-1,69*,33,4,0
CC(=O)c1ccc(OCC(C)C)c(CC(C(N)=O)C(N)=O)c1,7,-7,·,·,1,0
O=C(c1ccncc1)N1CC2(C1)[C@@H](c1ccccc1)[C@H](CO)N2C(=O)CC1CC1,·,·,·,-9,·,·
COC(=O)c1ccccc1NC(=O)c1nc(S(=O)(=O)Cc2ccccc2)ncc1Cl,95*,10,1,-11,-2,-14
CC(=O)Nc1ccc(S(=O)(=O)NCc2cccnc2)cc1,8,3,-40,·,-2,0
O=C1O[C@H](c2ccccc2)[C@H](c2ccccc2)N2[C@H]1[C@@H](C(=O)N1CCCCCCC1)[C@]1(C(=O)Nc3ccc(C#CC4(O)CCCCCC4)cc31)[C@H]2c1ccc(OCCO)cc1,·,·,2[16.7 µM],-1,·,·
